Assay outcomes as filed in PubChem BioAssay.
Compounds with a hit are over-represented: about 4% of the library has one in this group of screens.
ADAM10 inh = inhibitors of human ADAM10. inhibition, % at 7 µM. AID 720582. recombinant ADAM10, EDANS/DABCYL FRET peptide cleavage, 3 h. actives 0.62% (n = 370,000);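 active = inhibition above a per-campaign cutoff equal to the mean of compounds falling between control-based bounds plus 3 SD, cut at about 20% in these data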;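 note: 0% = DMSO wells while the 100% control is not disclosed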
FAS-TE inh = inhibitors of human fatty acid synthase thioesterase domain | AID 602261 | actives 0.67% (n = 360,000) | recombinant FAS-TE, OMFH fluorogenic substrate, fluorescence endpoint | P49327 | inhibition, % at 15 µM;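 active = compounds whose normalised, plate-corrected inhibition of enzyme fluorescence in the single-dose primary screen is 50% or more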;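 note: 0% = DMSO with enzyme and 100% = substrate without enzyme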
GRIN3A LBD mod = modulates the human NR3A ligand-binding domain. NR3A LBD differential scanning fluorimetry, Tm shift; 0% = protein alone, 100% = glycine-bound protein. actives 2.5% (n = 340,000). Tm shift relative to glycine control, % at 25 µM;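 active = melting temperature shift of at least 10% of the positive control shift, at one fixed dose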
aDG glyco act = alpha-DG glycosylation activation | Pro5-aDG cells, alpha-DG glycosylation AlphaScreen (IIH6); 0% Pro5, 100% B10-LARGE cell signal | activation, % at 10 µM | actives 0.22% (n = 360,000) | AID 624168;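 active = activation of at least 8% versus controls, or a plate z-score of at least 8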;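 note: Pro5 are CHO cells carrying HIG-tagged alpha-DG that lacks glycosylation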
ADAM17 inh = inhibits human ADAM17. recombinant ADAM17, EDANS/DABCYL FRET peptide cleavage. P78536. actives 0.83% (n = 370,000). AID 720648. inhibition, % at 6.95 µM;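 active = inhibition above the mean of compounds lying between control limits plus 3 SD, set per campaign, cut at about 8.5% in these data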;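 note: 0% = DMSO-only wells as the low control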
Target sequence (P78536 215-824 limits assumed): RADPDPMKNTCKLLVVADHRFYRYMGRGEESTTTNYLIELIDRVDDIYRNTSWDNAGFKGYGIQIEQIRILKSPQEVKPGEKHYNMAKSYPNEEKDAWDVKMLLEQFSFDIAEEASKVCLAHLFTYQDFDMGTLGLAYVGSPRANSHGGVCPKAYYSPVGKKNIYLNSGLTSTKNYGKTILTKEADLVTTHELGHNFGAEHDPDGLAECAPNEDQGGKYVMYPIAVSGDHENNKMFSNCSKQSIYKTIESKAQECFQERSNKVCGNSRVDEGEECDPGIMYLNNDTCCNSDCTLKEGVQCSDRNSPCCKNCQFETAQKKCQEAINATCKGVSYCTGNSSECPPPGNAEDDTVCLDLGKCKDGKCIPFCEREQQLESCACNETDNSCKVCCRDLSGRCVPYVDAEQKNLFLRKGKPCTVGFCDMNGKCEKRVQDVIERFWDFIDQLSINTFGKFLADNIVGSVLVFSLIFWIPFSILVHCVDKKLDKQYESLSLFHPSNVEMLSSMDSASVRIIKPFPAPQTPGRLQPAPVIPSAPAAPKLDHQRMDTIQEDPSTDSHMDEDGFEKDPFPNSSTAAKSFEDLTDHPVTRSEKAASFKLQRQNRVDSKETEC
Numbers without * were called inactive; / = no result given.

SMILES	ADAM10 inh	FAS-TE inh	GRIN3A LBD mod	aDG glyco act	ADAM17 inh
O=C(COc1ccc(-c2ccccc2)cc1)N1CCN(C(=O)c2cccnc2)CC1	11	-1	12*	0	0
O=C(Nc1nc2c(s1)CCCC2)c1ccc(Br)o1	9	-2	11*	0	-2
O=C(Nc1ccc(S(=O)(=O)N2CCOCC2)cc1)c1ccc2c(c1)S(=O)(=O)c1ccccc1C2=O	-3	-4	2	0	-2
COCCNc1nnc(SC(C)C(=O)Nc2c(C)n(C)n(-c3ccccc3)c2=O)s1 (configuration not stated)	0	-11	-2	0	-2
COc1cc(Nc2ccccn2)cc(C(=O)Nc2cccc(C(F)(F)F)c2)c1	-33	23	21*	0	-5
CCCCCC1CCC(c2ccc(C(N)=O)cc2)CC1 (configuration not stated)	-4	-3	1	0	-3
CSCCC(NC(=O)c1ccc([N+](=O)[O-])cc1Cl)C(=O)OCC(=O)NC1CCCC(C)C1C (configuration not stated)	11	49	-9	0	2
CS(=O)(=O)c1ccc(CNC(=O)C2(C(F)(F)F)C/C(=C\Cc3ccccc3)CCCO2)cc1 (configuration not stated)	13	6	16*	0	-1
O=C(Nc1ccc(S(=O)(=O)Nc2cnc3ccccc3n2)cc1)c1cccc(OC(F)F)c1	-39	-3	11*	0	-15
O=C(CSCc1c(Cl)cccc1Cl)NCc1cccnc1	3	-11	/	0	0
O=S(=O)(NCC1CCCO1)c1ccc(-c2ccc(S(=O)(=O)NCC3CCCO3)cc2)cc1 (configuration not stated)	-2	4	1	7.4*	-6
Cc1cccc(C)c1NC(=O)CSc1nnc(-c2ccoc2C)n1C	4	-1	-4	0	-5
COC(=O)c1ccc(NC(=O)CN2CCOCC2)cc1	1	-7	13*	0	-5
O=C(Nc1ccc(S(=O)(=O)N2CCOCC2)cc1)c1cc(-c2ccccc2O)n[nH]1	15	3	27*	0	7
O=S(=O)(c1ccc(F)cc1)N1CCC(c2nc3ccccc3o2)CC1	-2	/	/	/	-2
CN(C)c1cc(Nc2ccc(O)cc2)c([N+](=O)[O-])c2nonc12	-3	7	0	0	-3
Cc1ccc(N=C2SC(C(=O)Nc3ccc(OC(F)(F)F)cc3)C(N)=C2C(=O)Nc2c(C)cc(C)cc2C)cc1 (configuration not stated)	27*	25	35*	0	14*
CCOC(=O)c1ccc(NC(=O)CSc2nnc(SCc3cccc4ccccc34)s2)cc1	8	/	/	/	3
CC(C)Cn1c(SCC(=O)NC2CC2)nc2ccccc21	1	-7	/	0	-1
O=C(C1CCCCC1)N1C[C@H](n2cc(-c3ccc(F)cc3)nn2)[C@@H](O)C[C@@H]1c1ccc(Cl)cc1	9	20	/	0	4
COc1cc(/C=N/n2cc(-c3ccccc3)[nH]c2=S)cc(OC)c1O	-17	1	2	0	-7
CCOc1ccc(CN2CCC(n3nccc3NC(=O)CCCc3ccccc3)CC2)cc1	-8	0	2	0	-3
O=C(NCc1cccs1)c1cc(-c2ccccc2)nc2ccccc12	-13	22	-19	0	2
O=C(COC(=O)c1c[nH]c2ccccc12)Nc1ccc([N+](=O)[O-])cc1	12	9	2	0	6
CCN(N)C(=S)Nc1ccc(F)cc1	-4	-4	-1	0	-6
SMILES	ADAM10 inh	FAS-TE inh	GRIN3A LBD mod	aDG glyco act	ADAM17 inh
COC(=O)[C@]12C[C@H](CC(=O)NCCCN3CCCC3=O)C(=O)N(Cc3ccc(Cl)cc3Cl)C1=C[C@H](C(C)(C)C)O[C@@H]2C	-1	/	/	/	1
Cc1c(C(=O)Nc2ccc3oc(-c4cccnc4)nc3c2)oc2ccccc12	-30	0	16*	0	-8
O=C(CCc1nc(-c2ccccc2F)no1)NCCN1CCOCC1	4	-6	14*	0	4
COc1cc(OC)cc(C(=O)Nc2nc3ccc(S(C)(=O)=O)cc3s2)c1	-9	-4	-27	-1	-1
Cc1cccc(S(=O)(=O)N(CC(=O)Nc2ccccc2C)Cc2ccco2)c1	8	1	11*	0	0
O=C(Cn1c(=O)n2ncnc2c2c3c(sc21)CCCC3)c1ccccc1	13	32	-1	0	-1
Cc1ccc2nc(Cl)c(/C=N/NC(=O)c3ccccc3O)cc2c1	-9	-7	20*	0	-3
Nc1c(C(=O)N/N=C/c2ccc(Cl)cc2)cnn1-c1ccccc1	2	-2	-5	0	-3
O=C(NCC(c1ccco1)N1CCc2ccccc2C1)c1cccc(F)c1 (configuration not stated)	4	7	3	0	-1
CCOC(=O)c1sc2nc(C)nc(SCC(=O)NC(C)CCc3ccccc3)c2c1C (configuration not stated)	-4	-12	-1	0	-1
O=C(COC(=O)CCc1c[nH]c2ccccc12)Nc1ccc([N+](=O)[O-])cc1	9	21	35*	0	1
Oc1ccccc1/C=N/n1c2ccccc2c2ccccc21	-5	20	19*	0	-3
Cc1nn(-c2ccccc2)c(/N=C/c2ccc(O)cc2)c1-c1ccccc1	-15	4	26*	0	7
COc1cccc(/C=N/n2nnnc2N)c1OCC#N	-110	-6	13*	0	-23
Nc1nc(SCC(=O)Nc2ccc(OC(F)(F)F)cc2)[nH]c(=O)c1NC(=O)c1ccc(Br)o1	10	0	17*	0	5
Cc1cccc(C(=O)Oc2ccc(/C=N/O)cc2)c1	3	-5	-14	0	0
CC1CN=C(N(C(=O)Nc2ccccc2)C(C)c2ccccc2)S1 (configuration not stated)	10	6	2	0	-1
Cc1ccc2nc(SC(C(=O)Nc3ccc(F)cc3)c3ccccc3)[nH]c2c1 (configuration not stated)	10	8	16*	1	4
COc1ccc([N+](=O)[O-])cc1NC(=O)COC(=O)c1ccc(O)cc1	0	-7	-1	0	-2
CC(=O)c1cccc(CN2CCC(n3nccc3NC(=O)CCc3ccccc3)CC2)c1	/	1	15*	0	/
NC1=C(Cl)C(=O)c2ccccc2C1=O	-12	1	0	22*	0
COc1ccc(C(=O)Sc2nncc3ccccc23)cc1	18	5	13*	0	6
